The results in this text go back to PMC7862700, “An all-to-all approach to the identification of sequence-specific readers for epigenetic DNA modifications on cytosine”.

The target in this assay is T1, ETV2 (Homo sapiens, UniProt O00321 1-342).
T1 sequence: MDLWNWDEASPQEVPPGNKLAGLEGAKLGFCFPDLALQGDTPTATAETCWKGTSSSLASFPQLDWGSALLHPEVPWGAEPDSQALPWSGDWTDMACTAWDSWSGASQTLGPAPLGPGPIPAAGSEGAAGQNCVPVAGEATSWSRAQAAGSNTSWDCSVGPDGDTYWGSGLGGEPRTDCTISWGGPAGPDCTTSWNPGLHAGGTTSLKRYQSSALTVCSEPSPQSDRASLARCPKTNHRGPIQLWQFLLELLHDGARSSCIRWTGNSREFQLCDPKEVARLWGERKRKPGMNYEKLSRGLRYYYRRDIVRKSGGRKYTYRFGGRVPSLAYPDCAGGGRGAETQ
The assay is described as follows: DAPPL (digital affinity profiling via proximity ligation, sequencing); 10 mM Tris-HCl pH 7.5, 50 mM NaCl, 1 mM DTT, 4% glycerol, room temperature, 30 min; GST-TFs on glutathione beads, 16-mer random dsDNA library, 0.1% formaldehyde crosslink after washing; high values mean tight binding. The conditions noted are these: protein: recombinant; tags: N-terminal GST; dsDNA, one strand shown. The essentials: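 Yeast served to express human transcription factors as GST fusions, which were then captured on glutathione beads and labelled with DNA barcodes. Pooled with a tag-only sample, they were incubated with 200 nmole of a 16-mer random double-stranded DNA library for 30 min at room temperature in Tris/NaCl/DTT/glycerol buffer, washed, crosslinked with 0.1% formaldehyde, ligated by proximity, amplified by PCR and sequenced. Dividing each hexamer's read frequency for a factor by its frequency for the tag-only sample gives the binding signal.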
Consider TACCAT, for which the binding signal is 1.15 fold enrichment (6-mer frequency, TF over GST control). On to GTTCCT, for which the binding signal is 1.65 fold enrichment (6-mer frequency, TF over GST control). With CCGCCT the figure was 1.46 fold enrichment (6-mer frequency, TF over GST control). In the case of AAATTG, the binding signal was 1.21 fold enrichment (6-mer frequency, TF over GST control).

AAAAAG: the binding signal was 1.08 fold enrichment (6-mer frequency, TF over GST control).

As for TATTTT, the binding signal is 1.45 fold enrichment (6-mer frequency, TF over GST control).

As for CTTCGT, the binding signal is 1.41 fold enrichment (6-mer frequency, TF over GST control).

Turning to GTTATT, the binding signal was 1.27 fold enrichment (6-mer frequency, TF over GST control).

For CCTGCT, the binding signal was 1.59 fold enrichment (6-mer frequency, TF over GST control). With CTAGCA, the binding signal is 1.35 fold enrichment (6-mer frequency, TF over GST control). Regarding ATGACC, the binding signal was 1.76 fold enrichment (6-mer frequency, TF over GST control). Consider CTTCCG, for which the binding signal was 7.7 fold enrichment (6-mer frequency, TF over GST control). To AATGAC belongs 1.4 fold enrichment (6-mer frequency, TF over GST control); to ACCGAT, 1.19 fold enrichment (6-mer frequency, TF over GST control). As for ATACGA, the binding signal was 1.05 fold enrichment (6-mer frequency, TF over GST control). Take TCTCGA: the binding signal is 1.27 fold enrichment (6-mer frequency, TF over GST control).

In the case of TGACCG, the binding signal was 1.52 fold enrichment (6-mer frequency, TF over GST control).

As for TCTGCA, the binding signal is 1.2 fold enrichment (6-mer frequency, TF over GST control). TACGAC: the binding signal was 1.51 fold enrichment (6-mer frequency, TF over GST control).

Turning to TAAGTA, the binding signal was 1.38 fold enrichment (6-mer frequency, TF over GST control).

As for GTTCTC, the binding signal is 1.33 fold enrichment (6-mer frequency, TF over GST control). As for TTTTAA, the binding signal was 1.27 fold enrichment (6-mer frequency, TF over GST control). Regarding ATGCTT, the binding signal was 1.29 fold enrichment (6-mer frequency, TF over GST control). With ATCCTG the figure was 1.42 fold enrichment (6-mer frequency, TF over GST control); with ACACTT, 1.58 fold enrichment (6-mer frequency, TF over GST control); with ATTCTC, 1.36 fold enrichment (6-mer frequency, TF over GST control). Consider TCTTTG, for which the binding signal was 1.05 fold enrichment (6-mer frequency, TF over GST control). Regarding CAATTC, the binding signal was 1.39 fold enrichment (6-mer frequency, TF over GST control). For the sequence TAATTT, the binding signal is 1.58 fold enrichment (6-mer frequency, TF over GST control). Take ACTGAT: the binding signal was 1.19 fold enrichment (6-mer frequency, TF over GST control). To TTTTTG belongs 1.51 fold enrichment (6-mer frequency, TF over GST control); to TTTTCG, 1.33 fold enrichment (6-mer frequency, TF over GST control). For TCGACT, the binding signal was 1.33 fold enrichment (6-mer frequency, TF over GST control). For the sequence TTATGT, the binding signal is 1.13 fold enrichment (6-mer frequency, TF over GST control).

On to TTATCT, for which the binding signal is 1.2 fold enrichment (6-mer frequency, TF over GST control). CCGTTC: the binding signal is 1.4 fold enrichment (6-mer frequency, TF over GST control). As to AAACTA, the binding signal is 1.29 fold enrichment (6-mer frequency, TF over GST control). In the case of TACATG, the binding signal was 1.24 fold enrichment (6-mer frequency, TF over GST control). For GTTGCT, the binding signal was 1.26 fold enrichment (6-mer frequency, TF over GST control).
